Measurements published in PubChem BioAssay (Tox21).
Results filed as inconclusive are left out. The source made the active and inactive calls. Unless noted, calls come from the whole dose curve; as a rule, active = well fitted curve in the direction sought with a large enough effect in the repeat runs; inconclusive = weak or mixed curves; inactive = no such curve, though single readings can be large; an effect the other way counts as inactive or inconclusive.

Legend:
[1] = target: Androgen receptor (Homo sapiens) (UniProt P10275); assay: qHTS assay to identify small molecule agonists of the androgen receptor (AR) signaling pathway in the presence of an antagonist (AID 1259381; calls by dose curve; note: nearly all actives have a fitted effect of over 15% in size)
In short: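 Test compounds at 15 concentrations were incubated for 16hr with MDA-kb2 reporter cells in presence of 3.0uM nilutamide (final). Signal: ONE-Glo luciferase luminescence.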

[2] = qHTS assay to identify small molecule antagonists of the estrogen receptor beta (ER-beta) signaling pathway - cell viability counter screen (AID 1259382);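 note: HEK293T cells carrying ER-beta-UAS-bla reporter stimulated with estradiol; series mostly up to about 92 µM; nearly all actives have a fitted effect of over 55% in size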
In short: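 In this multiplexed counter screen, cells were seeded at 2,000 per well in medium with 2% charcoal-stripped FBS and incubated 6 hr before compound and 1nM final E2 were added. Sixteen hours later, ATP-based luminescence reported viability.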

[3] = target: Estrogen receptor (Homo sapiens) (UniProt P03372); assay: qHTS assay to identify small molecule agonists of the estrogen receptor alpha (ER-alpha) signaling pathway in the presence of an antagonist (AID 1259383; calls by dose curve; note: top concentration of the series differs between compounds; nearly all actives have a fitted effect of over 15% in size)
In short: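 Stably transfected VM7Luc4E2 reporter cells, kept 5 days in charcoal-stripped serum, received ICI-182,780 at 10.0nM final before compound addition. Following 22hr incubation at 37C and 5% CO2, luciferase signal was read by luminescence.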

[4] = qHTS assay to identify small molecule agonists or antagonists of the thyroid stimulating hormone receptor (TSHR) signaling pathway - wild type cell line counter screen (AID 1259384; calls by dose curve)
In short: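 Wild-type HEK293 cells were plated 18 h at 37 C/5% CO2, pin-dosed with compound plus Ro20-1724 medium, held 30 min at room temperature, then given cAMP-d2 and anti-cAMP-cryptate; fluorescence was read after 1 h. Fifteen concentrations, triplicate.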

[5] = target: Thyrotropin receptor (Homo sapiens) (UniProt P16473); assay: qHTS assay to identify small molecule antagonists of the thyroid stimulating hormone receptor (TSHR) signaling pathway (AID 1259385; calls by dose curve; note: nearly all actives have a fitted effect of over 20% in size)
In short: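 TSHR-HEK293 cells were plated and held 18 h at 37C/5% CO2, then given compound plus Ro20-1724 and stimulated with TSH at 1.5 ng/mL final. After 30 min at room temperature, cAMP was detected with cAMP-d2/anti-cAMP-cryptate (1 h) by fluorescence.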

[6] = qHTS assay to identify small molecule agonists of the estrogen receptor alpha (ER-alpha) signaling pathway in the presence of an antagonist - cell viability counter screen (AID 1259386);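 note: series mostly up to about 92 µM; cells exposed to compounds for 22 h at 37 °C before the viability read; nearly all actives have a fitted effect of over 30% in size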
In short: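 Viability counter screen using VM7Luc4E2 (full-length ER-alpha, four ERE-luciferase). The cells were treated with compounds alongside ICI-182,780 10.0nM for 22hr, and live-cell protease fluorescence was quantified with CellTiter-Fluor.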

[7] = target: Progesterone receptor (Homo sapiens) (UniProt P06401); assay: qHTS assay to identify small molecule agonists of the progesterone receptor (PR) signaling pathway (AID 1346784; calls by dose curve; note: nearly all actives have a fitted effect of over 30% in size)
In short: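 Agonist qHTS: compounds pinned onto 3,000 PR-UAS-bla HEK 293T cells per well in charcoal-stripped serum medium, 16hr at 37C, then beta-lactamase activity measured by LiveBLAzer FRET fluorescence after 2 hours at room temperature.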

[8] = qHTS assay to identify small molecule antagonists of the progesterone receptor (PR) signaling pathway - cell viability counter screen (AID 1346798); note: series mostly up to about 92 µM; nearly all actives have a fitted effect of over 50% in size
In short: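 Cytotoxicity read as CellTiter-Glo luminescence (30 min, room temperature) in the same wells as the beta-lactamase readout. HEK293T PR-UAS-bla cells in charcoal-stripped 2% FBS received compound and R5020, then 16 h at 37C, 5% CO2.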

[9] = qHTS assay to identify small molecule antagonists of the TGF-beta/Smad signaling pathway - cell viability counter screen (AID 1346824); note: nearly all actives have a fitted effect of over 50% in size
In short: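 SBE-bla HEK 293T cells were plated overnight at 37 C, then given compounds in DMSO plus TGF-beta1 (added as 0.25 ng/mL solution) for 5 hr. After the bla read, CellTiter-Glo was added to the same wells and luminescence read after 30 min at room temperature.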

[10] = qHTS assay to identify small molecule agonists of the TGF-beta/Smad signaling pathway - cell viability counter screen (AID 1346829); note: top concentration of the series differs between compounds; nearly all actives have a fitted effect of over 45% in size
In short: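 Cytotoxicity counter screen: CellTiter-Glo luminescence (30 min, room temperature) measured in the SBE-bla HEK 293T reporter wells after 5 hr compound treatment at 37 C and the 2 hr substrate step.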

[11] = qHTS assay to identify small molecule agonists of the TGF-beta/Smad signaling pathway (AID 1346859; active = well fitted activation curve with a large enough effect in the signal ratio in the repeat runs, not every such curve was filed as active; the % refers to the signal ratio; note: series mostly up to about 77 µM)
In short: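 Fluorescence (ex 405 nm; em 460 and 530 nm) was read 2 h after LiveBLAzer FRET substrate at RT. The preceding compound treatment of overnight-plated SBE-bla HEK293T cells lasted 5 h at 37 C.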

[12] = Human pregnane X receptor (PXR) small molecule agonists, qHTS cell viability counter screen (AID 1346977); note: nearly all actives have a fitted effect of over 50% in size
In short: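 Same-well viability read: CellTiter-Fluor added after 23 hr compound exposure, fluorescence measured 1 hr later. Cells were PXR-Luc HepG2 seeded at 2,000/well in 5% charcoal-stripped FBS medium, rested 5 hr before dosing at 37 C.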

[13] = Caspase-3/7 induction in HepG2 cells by small molecules, qHTS assay (AID 1346978); note: nearly all actives have a fitted effect of over 15% in size
In short: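 Wild-type HepG2 cells (2,000/well) were settled 5 h at 37 C, 5% CO2, then exposed to compounds in DMSO for 17 h. Caspase-3/7 activity was read by luminescence 30 min after adding Caspase-Glo 3/7 reagent at room temperature.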

[14] = Caspase-3/7 induction in CHO-K1 cells by small molecules, qHTS cell viability counter screen (AID 1346979); note: nearly all actives have a fitted effect of over 35% in size
In short: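 Cytotoxicity counter screen: CellTiter-Fluor added to compound-treated wild-type CHO-K1 cells at 16 h (37C, 5% CO2), fluorescence measured 1 h later; same wells as caspase-3/7 measurement.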

[15] = Caspase-3/7 induction in CHO-K1 cells by small molecules, qHTS assay (AID 1346980); note: nearly all actives have a fitted effect of over 15% in size
In short: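 Wild-type cells were seeded at 1,500 per well and settled 5 hr at 37 C, 5% CO2, then exposed to DMSO-dissolved compounds for 17 hr. Caspase-Glo 3/7 reagent was added, and luminescence was read after 30min at room temperature.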

[16] = Caspase-3/7 induction in HepG2 cells by small molecules, qHTS cell viability counter screen (AID 1346981); note: series mostly up to about 92 µM; nearly all actives have a fitted effect of over 30% in size
In short: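 Viability determined by CellTiter-Fluor fluorescence in HepG2 wells also used for the luminescent Caspase-Glo 3/7 read. Compounds were present for 16 hr at 37 C, 5% CO2 before reagent addition.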

[17] = target: Progesterone receptor (Homo sapiens) (UniProt P06401); assay: qHTS assay to identify small molecule antagonists of the progesterone receptor (PR) signaling pathway (AID 1346795; active = well fitted inhibition curve with a large enough effect in the signal ratio in the repeat runs, not every such curve was filed as active; the % refers to the signal ratio)
In short: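 Antagonist mode with agonist R5020 at 1 nM final and 16 hr incubation at 37C. Reporter was beta-lactamase driven by UAS in HEK293T (PR-UAS-bla), 2% charcoal-stripped serum; signal from LiveBLAzer FRET substrate, 2 hr at room temperature.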

[18] = qHTS assay to identify small molecule agonists of the progesterone receptor (PR) signaling pathway - cell viability counter screen (AID 1346799; calls by dose curve; note: nearly all actives have a fitted effect of over 45% in size)
In short: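 Cytotoxicity measured by CellTiter-Glo luminescence (30 min, RT) in the same wells as the PR beta-lactamase agonist read. Those HEK293T cells had 16 h compound treatment at 37 C in 2% charcoal-stripped FBS medium.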

[19] = target: Thyrotropin-releasing hormone receptor (Homo sapiens) (UniProt P34981); assay: qHTS assay to identify small molecule antagonists of the thyrotropin-releasing hormone receptor (TRHR) signaling pathway (AID 1346877; active = well fitted inhibition curve with a large enough effect in the repeat runs, not every such curve was filed as active; note: series mostly up to about 51 µM)
In short: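 Following an 18 h incubation at 37 °C and a 2 h calcium dye load, TRHR-HEK293 cells were exposed to compound (5 min, room temperature) and challenged with TRH, 1 nM final.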

[20] = target: Thyrotropin-releasing hormone receptor (Homo sapiens) (UniProt P34981); assay: qHTS assay to identify small molecule agonists of the thyrotropin-releasing hormone receptor (TRHR) signaling pathway (AID 1346891; calls by dose curve; note: series mostly up to about 58 µM)
In short: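 Agonist-mode intracellular calcium readout: kinetic fluorescence over 3 min at 1 s intervals after compound addition to TRHR-HEK293 cells (18 h seeded, 2 h dye-loaded at 37 C). Fifteen concentrations, triplicates.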
% is set by controls: 0 for no effect and ±100 for the full control effect.

Sequence of Thyrotropin receptor (Homo sapiens) (P16473 whole entry, looked up): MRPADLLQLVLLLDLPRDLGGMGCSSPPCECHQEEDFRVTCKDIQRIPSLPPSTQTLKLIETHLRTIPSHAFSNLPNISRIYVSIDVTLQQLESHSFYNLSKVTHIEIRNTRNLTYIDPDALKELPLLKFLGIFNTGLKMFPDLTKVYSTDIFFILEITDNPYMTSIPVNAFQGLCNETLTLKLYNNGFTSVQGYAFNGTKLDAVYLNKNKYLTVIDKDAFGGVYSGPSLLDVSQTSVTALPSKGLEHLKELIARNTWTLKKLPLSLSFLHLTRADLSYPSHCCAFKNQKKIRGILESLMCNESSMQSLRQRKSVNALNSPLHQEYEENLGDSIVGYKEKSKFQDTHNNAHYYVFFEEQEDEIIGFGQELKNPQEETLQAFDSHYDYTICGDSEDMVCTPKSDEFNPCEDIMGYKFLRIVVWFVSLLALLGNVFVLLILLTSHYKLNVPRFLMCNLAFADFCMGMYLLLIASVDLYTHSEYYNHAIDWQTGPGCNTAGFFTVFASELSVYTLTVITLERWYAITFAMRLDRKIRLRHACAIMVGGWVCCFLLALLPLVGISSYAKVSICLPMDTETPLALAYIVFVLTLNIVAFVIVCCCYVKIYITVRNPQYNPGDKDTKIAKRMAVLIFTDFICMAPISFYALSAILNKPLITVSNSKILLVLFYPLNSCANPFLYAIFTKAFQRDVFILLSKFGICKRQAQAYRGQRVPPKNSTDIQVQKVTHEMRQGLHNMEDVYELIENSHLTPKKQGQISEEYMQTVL
Sequence of Progesterone receptor (Homo sapiens) (P06401 whole entry, looked up): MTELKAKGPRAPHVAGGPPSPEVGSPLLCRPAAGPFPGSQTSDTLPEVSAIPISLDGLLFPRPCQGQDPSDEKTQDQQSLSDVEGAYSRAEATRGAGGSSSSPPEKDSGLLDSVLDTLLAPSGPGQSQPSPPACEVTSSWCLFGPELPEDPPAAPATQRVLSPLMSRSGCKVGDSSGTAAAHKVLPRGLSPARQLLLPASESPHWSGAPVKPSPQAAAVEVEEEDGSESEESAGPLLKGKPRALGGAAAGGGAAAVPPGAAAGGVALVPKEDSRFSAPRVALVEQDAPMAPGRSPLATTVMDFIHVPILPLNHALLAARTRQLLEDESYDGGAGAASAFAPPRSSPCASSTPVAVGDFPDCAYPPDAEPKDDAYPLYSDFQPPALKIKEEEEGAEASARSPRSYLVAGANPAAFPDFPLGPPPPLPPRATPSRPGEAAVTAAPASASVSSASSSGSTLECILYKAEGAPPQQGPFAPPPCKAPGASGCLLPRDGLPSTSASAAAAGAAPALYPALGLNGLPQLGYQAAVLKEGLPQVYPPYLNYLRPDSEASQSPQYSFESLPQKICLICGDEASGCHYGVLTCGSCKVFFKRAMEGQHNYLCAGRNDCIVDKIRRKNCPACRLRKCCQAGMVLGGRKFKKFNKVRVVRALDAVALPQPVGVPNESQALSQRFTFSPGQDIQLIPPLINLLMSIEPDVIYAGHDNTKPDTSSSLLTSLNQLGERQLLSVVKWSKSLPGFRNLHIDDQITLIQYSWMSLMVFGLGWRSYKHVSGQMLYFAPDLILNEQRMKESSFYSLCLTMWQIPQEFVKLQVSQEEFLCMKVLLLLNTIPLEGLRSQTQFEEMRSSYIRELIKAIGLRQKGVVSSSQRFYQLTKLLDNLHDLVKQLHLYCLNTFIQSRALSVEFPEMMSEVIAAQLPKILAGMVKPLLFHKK
Sequence of Estrogen receptor (Homo sapiens) (P03372 whole entry, looked up): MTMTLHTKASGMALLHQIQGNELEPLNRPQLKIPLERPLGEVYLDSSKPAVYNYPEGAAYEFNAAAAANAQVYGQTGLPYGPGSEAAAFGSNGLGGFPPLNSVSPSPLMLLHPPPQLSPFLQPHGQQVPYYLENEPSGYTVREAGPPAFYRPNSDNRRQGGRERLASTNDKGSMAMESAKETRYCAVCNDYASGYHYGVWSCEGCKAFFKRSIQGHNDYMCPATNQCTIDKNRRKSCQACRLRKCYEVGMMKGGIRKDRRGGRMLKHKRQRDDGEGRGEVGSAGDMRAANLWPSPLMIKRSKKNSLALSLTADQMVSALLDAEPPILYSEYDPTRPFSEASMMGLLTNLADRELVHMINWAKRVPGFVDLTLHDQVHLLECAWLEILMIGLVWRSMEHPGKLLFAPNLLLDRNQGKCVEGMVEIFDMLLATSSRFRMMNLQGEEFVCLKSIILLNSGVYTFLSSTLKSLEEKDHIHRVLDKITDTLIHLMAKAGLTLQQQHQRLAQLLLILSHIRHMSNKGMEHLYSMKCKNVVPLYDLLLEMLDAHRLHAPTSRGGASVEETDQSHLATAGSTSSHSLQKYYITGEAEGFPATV
Sequence of Thyrotropin-releasing hormone receptor (Homo sapiens) (P34981 whole entry, looked up): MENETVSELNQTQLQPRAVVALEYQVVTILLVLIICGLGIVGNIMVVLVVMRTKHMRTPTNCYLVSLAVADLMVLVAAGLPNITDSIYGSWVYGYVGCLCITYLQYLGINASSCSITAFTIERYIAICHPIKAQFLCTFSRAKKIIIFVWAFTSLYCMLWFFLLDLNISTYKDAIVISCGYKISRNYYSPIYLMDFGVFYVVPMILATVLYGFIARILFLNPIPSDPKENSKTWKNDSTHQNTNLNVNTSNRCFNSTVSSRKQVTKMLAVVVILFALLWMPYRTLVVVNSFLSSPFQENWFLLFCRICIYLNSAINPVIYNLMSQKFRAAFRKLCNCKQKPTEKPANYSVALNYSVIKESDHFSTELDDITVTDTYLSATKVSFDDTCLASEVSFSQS
Sequence of Androgen receptor (Homo sapiens) (P10275 whole entry, looked up): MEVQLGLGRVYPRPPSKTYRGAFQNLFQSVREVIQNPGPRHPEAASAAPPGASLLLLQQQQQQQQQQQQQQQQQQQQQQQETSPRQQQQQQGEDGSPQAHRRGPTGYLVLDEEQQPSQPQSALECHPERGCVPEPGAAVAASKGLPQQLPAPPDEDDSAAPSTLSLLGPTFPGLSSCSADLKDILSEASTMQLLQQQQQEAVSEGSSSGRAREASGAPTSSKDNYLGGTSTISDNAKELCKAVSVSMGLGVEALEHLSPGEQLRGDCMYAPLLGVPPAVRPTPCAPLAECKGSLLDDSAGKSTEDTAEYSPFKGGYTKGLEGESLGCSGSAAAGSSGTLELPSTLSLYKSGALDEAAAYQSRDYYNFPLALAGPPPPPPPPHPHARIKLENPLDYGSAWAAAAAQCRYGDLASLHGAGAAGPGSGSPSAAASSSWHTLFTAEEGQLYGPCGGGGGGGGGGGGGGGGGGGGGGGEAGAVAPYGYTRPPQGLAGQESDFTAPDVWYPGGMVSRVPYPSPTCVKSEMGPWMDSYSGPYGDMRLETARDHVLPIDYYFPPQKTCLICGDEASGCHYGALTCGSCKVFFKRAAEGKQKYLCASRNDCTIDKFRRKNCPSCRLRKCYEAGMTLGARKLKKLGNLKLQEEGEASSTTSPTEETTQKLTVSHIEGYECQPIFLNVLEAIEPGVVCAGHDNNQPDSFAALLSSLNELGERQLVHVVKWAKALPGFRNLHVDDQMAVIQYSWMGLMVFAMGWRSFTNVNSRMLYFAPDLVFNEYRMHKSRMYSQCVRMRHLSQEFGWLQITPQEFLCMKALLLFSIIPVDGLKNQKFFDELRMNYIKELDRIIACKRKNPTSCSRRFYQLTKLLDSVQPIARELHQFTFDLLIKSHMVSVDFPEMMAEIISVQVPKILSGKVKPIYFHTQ

CCC(C)OC(C)CC (stereo not given)
inactive: outcome [1] | outcome [2] | Potency [3] | outcome [4] | outcome [5] | outcome [6] | Potency [7] | outcome [8] | outcome [9] | outcome [10] | outcome [11] | outcome [12] | outcome [13] | Potency [14] | outcome [15] | outcome [16]

O=C(NCN1CCOCC1)c1cnccn1
inactive: outcome [1] | outcome [2] | Potency [3] | outcome [6] | Potency [7] | Potency [17] | outcome [8] | outcome [18] | outcome [9] | outcome [10] | outcome [11] | outcome [19] | outcome [20] | outcome [12] | outcome [13] | Potency [14] | outcome [15] | outcome [16]

COCCc1ccccn1
inactive: outcome [1] | outcome [2] | Potency [3] | outcome [4] | outcome [5] | outcome [6] | outcome [8] | outcome [18] | outcome [9] | outcome [10] | outcome [11] | outcome [20] | outcome [12] | outcome [13] | Potency [14] | outcome [15] | outcome [16]

COC(=O)c1cc(Cl)cc(Cl)c1
inactive: outcome [1] | outcome [2] | Potency [3] | outcome [4] | outcome [5] | outcome [6] | Potency [7] | outcome [8] | outcome [18] | outcome [9] | outcome [10] | outcome [11] | outcome [19] | outcome [20] | outcome [12] | outcome [13] | Potency [14] | outcome [15] | outcome [16]

CC(=O)O[C@H]1C[C@@H]2CC[C@@]1(C)C2(C)C
inactive: outcome [1] | outcome [2] | outcome [4] | outcome [5] | outcome [6] | Potency [7] | Potency [17] | outcome [8] | outcome [18] | outcome [9] | outcome [10] | outcome [11] | outcome [19] | outcome [20] | outcome [12] | outcome [13] | Potency [14] | outcome [15] | outcome [16]

N[C@@H](CSCCCO)C(=O)O
inactive: activation [1] -0.115% [at 19 µM] | activity change, negative = cytotoxicity [2] 8.62% [at 19 µM] | activation [3] -1.71% [at 19 µM] | cAMP activity change [4] -1.7% [at 18.9 µM] | activity change, negative = inhibition [5] -0.731% [at 19 µM] | activity change, negative = cytotoxicity [6] -1.24% [at 19 µM] | activation [7] -0.517% [at 19 µM] | activity change, negative = cytotoxicity [8] -3.41% [at 18.9 µM] | activity change, negative = cytotoxicity [18] 4.73% [at 19 µM] | viability change, negative = cytotoxic [9] -0.153% [at 15.8 µM] | activity change, negative = cytotoxicity [10] 6.47% [at 15.8 µM] | activation [11] 6.83% [at 15.8 µM] | activity, negative = inhibition [19] -0.484% [at 10.5 µM] | activation [20] -0.038% [at 11.8 µM] | activity change, negative = cytotoxicity [12] 9.45% [at 19 µM] | caspase activation [13] -0.396% [at 19 µM] | activity change, negative = cytotoxicity [14] 1.3% [at 19 µM] | caspase-3/7 activation [15] 0.125% [at 19 µM] | activity change, negative = cytotoxicity [16] -2.1% [at 19 µM]

COc1cc(OC)nc(O[C@H](C(=O)O)C(OC)(c2ccccc2)c2ccccc2)n1
inactive: outcome [1] | outcome [2] | Potency [3] | outcome [4] | outcome [5] | outcome [6] | Potency [7] | outcome [18] | outcome [9] | outcome [10] | outcome [19] | outcome [12] | outcome [13] | Potency [14] | outcome [15] | outcome [16]

COc1cc2c(cc1OC)C(=O)C(CC1CCN(Cc3ccccc3)CC1)C2 (stereo not given)
inactive: outcome [1] | outcome [2] | Potency [3] | outcome [4] | outcome [5] | Potency [17] | outcome [8] | outcome [18] | outcome [9] | outcome [10] | outcome [11] | outcome [19] | outcome [13] | Potency [14] | outcome [15] | outcome [16]

OC1(c2ccc(Cl)cc2)CCNCC1
inactive: outcome [1] | outcome [2] | Potency [3] | outcome [4] | outcome [5] | outcome [6] | Potency [7] | Potency [17] | outcome [9] | outcome [10] | outcome [11] | outcome [19] | outcome [20] | outcome [12] | outcome [13] | Potency [14] | outcome [15] | outcome [16]

COC(C)(OC)OC
inactive: outcome [1] | outcome [2] | Potency [3] | outcome [4] | outcome [5] | outcome [6] | Potency [17] | outcome [8] | outcome [18] | outcome [9] | outcome [10] | outcome [11] | outcome [19] | outcome [20] | outcome [12] | outcome [13] | Potency [14] | outcome [15] | outcome [16]

CCC(=O)c1c(O)cc(O)cc1O
inactive: outcome [1] | outcome [2] | Potency [3] | outcome [4] | outcome [5] | outcome [6] | Potency [7] | outcome [8] | outcome [18] | outcome [9] | outcome [10] | outcome [11] | outcome [12] | outcome [13] | outcome [15] | outcome [16]

CCCCCCCCCOC(=O)c1ccccc1C(=O)OCCCCCCCCC
inactive: outcome [1] | outcome [2] | Potency [3] | outcome [4] | outcome [5] | outcome [6] | Potency [7] | Potency [17] | outcome [8] | outcome [9] | outcome [10] | outcome [11] | outcome [20] | outcome [12] | outcome [13] | Potency [14] | outcome [15] | outcome [16]

O=C(Cl)c1ccccc1[N+](=O)[O-]
inactive: outcome [1] | outcome [2] | outcome [4] | outcome [5] | outcome [6] | Potency [7] | Potency [17] | outcome [8] | outcome [18] | outcome [9] | outcome [10] | outcome [11] | outcome [20] | outcome [12] | outcome [13] | Potency [14] | outcome [15] | outcome [16]

OC[C@H]1O[C@@H](O[C@@H]2[C@@H](CO)O[C@](O)(CO)[C@H]2O)[C@H](O)[C@@H](O)[C@H]1O
inactive: outcome [1] | outcome [2] | Potency [3] | outcome [4] | outcome [5] | outcome [6] | Potency [17] | outcome [8] | outcome [18] | outcome [9] | outcome [10] | outcome [19] | outcome [12] | outcome [13] | outcome [15] | outcome [16]
